Measurements from the supplement of paper PMC3334620.
In all, about 33,000 sequences were measured (“E-score (-0.5 to 0.5)”: median about -0.0034, highest 2% from about 0.25 on). For the sample, the highest values were picked, then their nearest neighbours and some sequences at random.

The sequences below were run against T1, Yap3 (UniProt P38749) (assay: PBM E-score (8-mer binding enrichment) (E-score (-0.5 to 0.5)); higher = stronger / more preferred TF binding). Details: protein concentration: 100 nM; construct: GST-full length.
T1 sequence: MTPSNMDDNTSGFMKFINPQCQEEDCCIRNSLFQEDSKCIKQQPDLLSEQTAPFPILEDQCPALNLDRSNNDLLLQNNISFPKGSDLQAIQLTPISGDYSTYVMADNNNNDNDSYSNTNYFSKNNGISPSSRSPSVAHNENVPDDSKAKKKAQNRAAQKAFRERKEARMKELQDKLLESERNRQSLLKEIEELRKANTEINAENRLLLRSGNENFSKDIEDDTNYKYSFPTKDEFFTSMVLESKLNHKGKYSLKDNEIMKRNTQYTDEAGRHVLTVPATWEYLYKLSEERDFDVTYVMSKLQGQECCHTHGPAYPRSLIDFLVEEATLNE
Method in brief: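 Bound GST-tagged yeast transcription factors, applied at about 100-200 nM to double-stranded universal all-10-mer Agilent arrays, were detected with fluorescent anti-GST. Scans were normalised with masliner. A modified Wilcoxon-Mann-Whitney statistic, the E-score, was assigned to each ungapped eight-base word pooled with its reverse complement by the Universal PBM Analysis Suite.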

Sequence | PBM E-score
CAACGGTA | -0.108
ACAACGCG | 0.0663
CCTTACTC | 0.183
ATTTCATA | 0.239
CCAGGTCC | -0.307
ATAGGTTA | 0.0929
CCTGATTA | 0.18
GGATCAAA | 0.111
TGATTAAA | 0.113
AATTATAC | 0.26
GCAGATCC | 0.0102
AGACAATA | 0.339
ATAAGATG | 0.176
CACAACAA | 0.0683
GGGCTGCA | -0.195
TATATTCA | 0.259
CACAACAC | 0.173
TACAAATA | 0.299
ACTACTAC | 0.0925
AGAAGGCA | -0.115
ATTTTTAA | 0.295
CTTGAGCA | -0.119
AAATATGT | 0.286
AATGAAAT | 0.21
GATAATCA | 0.221

Sequence | PBM E-score
GGTTCTAA | 0.218
AATTGTTC | 0.257
GATATGGA | 0.263
GTTTGTAA | 0.0859
CGTTGATC | 0.0509
TGGTAGAA | -0.0125
AAATAATA | 0.307
AGGATTAC | 0.125
ATTACGAA | 0.329
TGTATAAA | 0.211
GCCAGTAA | -0.206
CCTCGTAG | -0.00114
ATTTAATC | 0.212
AAAACTAG | 0.021
GATTTCGA | 0.12
AGGATGAA | 0.0231
TAAGACAA | 0.187
AATAAAAG | 0.0973
GAATAACA | 0.308
GACATTCC | -0.186
AAGGTCAT | -0.047
AGAATTAT | 0.197
GAAATACC | 0.0809
TAGGCCCA | -0.198
CATAATAA | 0.105

Sequence | PBM E-score
CTGTGACA | 0.0329
TCTATAAA | 0.111
AAATATTT | 0.249
TGGCCACA | -0.0477
ATAAAACG | 0.206
ACTTATAC | 0.174
TAACTAAA | 0.165
CCAAATAC | -0.144
CTCTCTAA | -0.149
ATACGTCA | 0.0839
ACCGTCGG | -0.163
GTTATAGA | 0.0873
CAATATAA | 0.307
TAGGAGAA | -0.178
ACGTCTCT | -0.138
CGAATATA | 0.148
AATTTCCG | 0.237
AAAGATCC | -0.0985
AGGTTCTG | -0.122
AACCTTCG | 0.0416
GACTCATC | -0.108
GATATATA | 0.271
CTATGGAG | -0.0464
AAGCCAGC | -0.0187
ACTATGTG | -0.0195

Sequence | PBM E-score
GCATTGTA | -0.0355
CCTTACTA | 0.281
ACCCCTTC | -0.182
CCGCGCGG | 0.293
ATCATCAT | 0.139
ACAAGAAA | 0.268
CGCAGCGA | -0.0766
CCTACACG | -0.251
TACATACA | 0.209
AATTATGT | 0.164
GTTCACAA | 0.043
ATGTACAA | 0.0885
ATTTCGAA | 0.261
AAGAAAAT | 0.273
CTAAAGTA | -0.0221
GTTAATGA | 0.133
CCATTTGA | -0.0292
AGAGAGGA | -0.261
ACGATACC | 0.157
CACTGGAC | -0.0821
GATTAGTA | 0.218
GAATGATA | 0.295
GGCAGTCA | -0.11
CGCGACAA | 0.272
GATACACC | 0.161

Sequence | PBM E-score
GCACATAA | 0.131
ATACAAAT | 0.173
CATTAGCA | 0.0386
GTTAACAA | 0.205
TATTAATA | 0.301
TCAGCGCA | -0.216
ATACAAGG | 0.145
GTACAGAA | -0.00324
GAGCTAAC | 0.0153
AGAATAAG | 0.11
AGATATTA | 0.162
GGGTAGAC | -0.216
ACCCTTCT | -0.142
ATTTCTAG | 0.083
GGCTGGGA | -0.103
TAGTCTCA | -0.034
CTCTCTAC | 0.111
ACAACAGA | -0.0683
GCGGCCTA | -0.0845
GGTACTGA | -0.124
ACTAGTTG | -0.0214
GTCAAGTA | -0.12
GGACGTCA | -0.0403
CATTATGC | 0.0641
AATACGTG | 0.0823

Sequence | PBM E-score
AGTTGTTA | 0.114
TATATGGA | 0.108
CTAATTGA | 0.0727
ACTAGTTC | 0.0926
GATCTTGA | 0.0634
AAGGTGCG | -0.131
TGTAATAA | 0.242
ACGAACTC | 0.0654
TTATCAAA | 0.283
AAACGGAC | -0.155
CAACATTG | 0.115
ATTATTAC | 0.269
ACAATCCA | 0.287
CACGCCAA | -0.0782
ATAGAGGA | -0.186
CACAACTA | 0.262
AATGCACG | -0.00779
CAGCTGCC | -0.0739
ACATATAC | 0.146
TTATATAA | 0.418
CCCATTGA | -0.0177
ATATCAAC | 0.166
AATAGCGT | 0.195
AGAATTCT | 0.124
GCGTCCCA | -0.121

Sequence | PBM E-score
ATCGTTTA | 0.135
AGCGCACG | -0.0432
CCTAAGGC | -0.38
GTGTGTTA | 0.259
GACATACA | 0.256
AATTGTTG | 0.0159
TACTATAA | 0.266
TAACCTTA | -0.0831
AGACAATC | 0.129
AGTAATAT | 0.295
CACAGCAA | 0.103
GGCTCTGA | -0.03
TTACAAAA | 0.256
AGAAATTC | 0.0349
AATAATGG | 0.329
ACCTTCAC | 0.00082
CGTACCAA | 0.21
CTGATTTA | 0.14
CAATTTCA | 0.0657
CATCCTAG | -0.0476
ACGAGGCT | 0.117
AGATCACG | 0.128
CAAGGGTC | -0.0382
CATATGAA | 0.132
CGCCACCA | -0.25

Sequence | PBM E-score
AATGCGCA | 0.295
GGGAAATA | 0.0786
TCGGAAAA | 0.275
GGAATTAC | 0.235
ACGACCTG | -0.18
GTGATCGA | 0.282
CGTTTATA | 0.28
CGGTCGCC | -0.2
CCAGTTCG | -0.114
CGACCCAG | -0.23
CAAGAACA | -0.0451
GCACTTAC | 0.0227
CAAAATAA | 0.296
CAGACAAA | 0.126
ACGGCGCA | 0.0681
GAAGAACA | 0.225
AAATACAT | 0.154
GCCGTATA | 0.141
ATAAATCA | 0.207
CAAGTATA | -0.0229
AAACTGCT | -0.156
TAAAAAAA | 0.0893
ACCTTATC | 0.0868
AGATATAA | 0.211
AGTTGTGG | 0.271

Sequence | PBM E-score
ATTCACAG | 0.0188
ATTTGATA | 0.273
AATGATAT | 0.242
TAGTTCCA | 0.14
GGACATAA | 0.0711
CATGATAA | 0.255
ATACGTAC | 0.0322
TAACGGAA | 0.276
CGGGTGGC | -0.289
AAACACTC | 0.0568
TTCTAAAA | 0.0712
CAACGATA | 0.0838
AATAAAGT | 0.262
ATCCAACC | 0.00913
AATGTAAA | 0.231
CTTACTAA | 0.443
TAATGACA | 0.197
CGGATTGC | 0.0717
CTTAGTCC | -0.0515
CCCCATCC | -0.233
GAAGTCGA | 0.0787
ACCATAAG | -0.0758
GAACCCAC | 0.028
CGATCGTA | 0.126
CAGTTAGG | 0.149

Sequence | PBM E-score
AACTTTAA | 0.234
TCCATCCA | -0.0216
TCAAGCAA | -0.15
ATTAAATG | 0.266
AACTATTC | 0.125
AACGGTCG | 0.105
GAGGGGCC | -0.323
CCCACACA | -0.0183
AGAATTTG | 0.107
CTAATTCA | 0.112
CGTATTAG | 0.152
AAATTAAC | 0.136
ACACCACC | -0.209
AGTGGCCG | -0.119
CATATCAG | 0.064
CCACTTAC | 0.257
AAGAGTAA | 0.0872
AATAGAAC | 0.16
AAATAAAT | 0.241
CGATATTA | 0.358
CGCGTAAG | 0.158
AGACGTCA | -0.0966
GACAAATC | 0.175
GTACTAAA | 0.21
ATGTAATG | 0.151

Sequence | PBM E-score
ACATGGCA | -0.0266
ATATGCGG | 0.0287
ACATGTTG | 0.13
ATAATGGA | 0.188
CTTATTGA | 0.0574
AGGCAGAA | -0.0515
AATAGCGA | 0.24
CTTGTCCA | -0.0307
ATGTAACA | 0.256
GCTGTGCA | -0.205
TAATGATA | 0.239
GAATAATA | 0.292
ACAAGTAA | 0.0548
AAAATTTG | 0.0972
ATGAATGG | 0.268
AAGATAAA | 0.286
CTATGATA | 0.0744
AGATCCTA | 0.0833
CGTATTAC | 0.231
ACAACCAT | 0.334
AGATTATG | 0.129
ACTTATTC | 0.162
ACATGATC | 0.115
AAAGGTAA | 0.0127
CCAATTAC | 0.274

Sequence | PBM E-score
GTTTTATA | 0.139
GTCATCCA | 0.0539
GATACTGA | 0.0116
ATACATAA | 0.285
TTCTGAAA | 0.145
AATTAATA | 0.353
GATATAAA | 0.21
GTCCTATA | -0.0462
ATTCGTTC | 0.27
TAGTATGA | 0.255
AAGTGTTA | 0.112
CTTAGTAA | 0.429
TAAAACAA | 0.0703
ATTCAATC | 0.0991
CACGGATG | -0.164
GAAAACGA | 0.00196
AAGACAAG | 0.045
CTGTAAGA | -0.0157
AGGCTAGG | -0.199
CCGATTTA | 0.107
ATGCGCAC | 0.0993
ACGCACGA | 0.131
GTTAATCA | 0.256
AACAATAC | 0.0469
TCTATTCA | 0.222

Sequence | PBM E-score
CACAACTG | -0.0612
CCGCGCGA | 0.0991
AGGTAATA | 0.294
GTAAATAC | 0.0284
GCATTAAA | 0.177
TCCTCTCA | 0.0272
CGCAATAG | 0.105
ATGCGCCG | 0.00281
AGTAAATA | 0.26
GAATAATC | 0.217
CCTGAACG | -0.154
CTATCATA | 0.12
ATTGAAAC | 0.155
CAGAGAAG | -0.127
TAATAGAA | 0.257
ACGAACCA | 0.266
ATAGGGTG | -0.123
GACAAGTA | -0.00588
GGGTAAAA | 0.258
CTATGGGA | -0.103
GCATGATA | 0.184
ACATATAA | 0.29
AAATCACC | 0.235
AGTGGTTA | 0.142
CATGATTC | 0.0254

Sequence | PBM E-score
CCAATTAA | 0.0782
AGATCTAT | -0.115
GCAAAAGC | 0.0339
CGCTCAAG | -0.114
TACGGATA | 0.0129
TACTAAGA | 0.242
AGAGGTAA | -0.0121
AAGAAGCA | 0.119
ATTTTACA | 0.145
AATGCCAG | -0.00344
ACAAAAAC | 0.143
CATTTTAC | 0.332
GCTATTAA | 0.103
ATTGTATA | 0.298
CTTTATGC | 0.109
CAAGGGGG | -0.226
AAATTCGC | 0.129
CTGACTAA | 0.392
ATTAATTA | 0.241
